± gives the standard deviation of the averaged measurements.

What all share (test): relative enzymatic activity vs untreated control (fraction); higher = less inhibition
Holding throughout (details): 100 µM; incubation time: 2 h at 37 C

Assay [1] concerns DNA gyrase. The protocol:
(§1)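 In vitro enzymatic inhibition assays (ProFoldin kits) for 12 purified essential E. coli enzymes or complexes, each treated with 218 active antibacterial compounds at 100 µM for 2 h at 37°C. Read-outs were fluorescence or absorbance (phosphate detection, dye binding), converted to activity via standard curves and expressed relative to untreated DMSO controls.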

Assay [2] concerns the target DNA helicase (UniProt P0ACB1). How it is done:
as §1

The target of assay [3] is DNA ligase (UniProt B1XA82). How it is done:
as §1

Assay [4] has as its target DNA polymerase (UniProt P10443). How it is done: as §1
For assay [5], the target named is DNA primase (UniProt P0ABS7). The protocol:
as §1

Assay [6] addresses GlmU (UniProt A7ZTU1). How it is done: as §1
Assay [7] deals with Guanlyate kinase (UniProt Q0TBG1). The protocol: as §1
Assay [8] has as its target MurA (UniProt Q3YX52). The protocol: as §1
In assay [9] the target is T1, MurD (UniProt P14900).
T1 sequence (whole entry): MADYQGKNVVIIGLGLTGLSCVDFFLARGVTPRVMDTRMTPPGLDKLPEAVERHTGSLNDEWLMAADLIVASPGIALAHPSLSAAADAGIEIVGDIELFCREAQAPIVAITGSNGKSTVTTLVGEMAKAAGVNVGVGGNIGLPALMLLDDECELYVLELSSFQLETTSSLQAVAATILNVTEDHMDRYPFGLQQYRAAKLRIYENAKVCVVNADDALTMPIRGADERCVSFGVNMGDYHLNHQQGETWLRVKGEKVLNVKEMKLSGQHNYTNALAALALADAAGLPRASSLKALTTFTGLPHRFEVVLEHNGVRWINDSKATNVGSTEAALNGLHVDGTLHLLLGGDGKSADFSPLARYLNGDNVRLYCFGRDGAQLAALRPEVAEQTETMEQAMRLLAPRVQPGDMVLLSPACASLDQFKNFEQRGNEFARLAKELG
How it is done:
as §1

Assay [10] concerns the target T2, MurF (UniProt P11880).
T2 sequence (whole entry): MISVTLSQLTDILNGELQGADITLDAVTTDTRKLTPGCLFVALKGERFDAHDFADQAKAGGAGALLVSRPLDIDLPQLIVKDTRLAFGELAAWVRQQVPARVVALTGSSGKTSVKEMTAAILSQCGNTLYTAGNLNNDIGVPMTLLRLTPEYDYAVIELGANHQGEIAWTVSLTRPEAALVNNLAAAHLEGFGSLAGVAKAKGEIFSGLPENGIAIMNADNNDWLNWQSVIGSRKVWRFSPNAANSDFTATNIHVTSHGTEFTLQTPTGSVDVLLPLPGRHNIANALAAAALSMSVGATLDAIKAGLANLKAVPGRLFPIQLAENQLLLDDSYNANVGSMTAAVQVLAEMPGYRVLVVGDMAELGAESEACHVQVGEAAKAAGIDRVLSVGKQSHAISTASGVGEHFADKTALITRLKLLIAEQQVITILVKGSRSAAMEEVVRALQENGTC
The protocol: as §1

Assay [11] concerns RNA polymerase. The protocol: as §1

Sequence of DNA ligase (B1XA82 whole entry): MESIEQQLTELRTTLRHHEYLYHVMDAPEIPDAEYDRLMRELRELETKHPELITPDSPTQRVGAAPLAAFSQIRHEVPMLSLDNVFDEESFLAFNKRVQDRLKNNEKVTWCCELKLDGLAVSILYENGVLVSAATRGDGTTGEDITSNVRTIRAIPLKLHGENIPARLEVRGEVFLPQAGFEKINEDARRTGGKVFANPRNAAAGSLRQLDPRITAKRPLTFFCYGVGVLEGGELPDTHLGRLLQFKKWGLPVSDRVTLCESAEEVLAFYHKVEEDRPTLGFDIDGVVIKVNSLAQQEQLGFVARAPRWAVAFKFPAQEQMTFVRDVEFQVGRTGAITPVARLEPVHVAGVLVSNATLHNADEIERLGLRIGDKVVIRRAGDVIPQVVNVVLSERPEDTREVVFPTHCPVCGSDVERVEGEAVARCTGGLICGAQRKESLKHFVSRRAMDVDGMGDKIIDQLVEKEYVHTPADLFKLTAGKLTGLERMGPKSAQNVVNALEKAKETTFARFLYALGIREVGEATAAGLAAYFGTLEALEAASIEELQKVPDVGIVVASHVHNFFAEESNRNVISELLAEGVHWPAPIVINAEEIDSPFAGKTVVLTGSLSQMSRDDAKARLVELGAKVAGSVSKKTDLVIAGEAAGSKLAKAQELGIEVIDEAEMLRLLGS
Sequence of MurA (Q3YX52 whole entry): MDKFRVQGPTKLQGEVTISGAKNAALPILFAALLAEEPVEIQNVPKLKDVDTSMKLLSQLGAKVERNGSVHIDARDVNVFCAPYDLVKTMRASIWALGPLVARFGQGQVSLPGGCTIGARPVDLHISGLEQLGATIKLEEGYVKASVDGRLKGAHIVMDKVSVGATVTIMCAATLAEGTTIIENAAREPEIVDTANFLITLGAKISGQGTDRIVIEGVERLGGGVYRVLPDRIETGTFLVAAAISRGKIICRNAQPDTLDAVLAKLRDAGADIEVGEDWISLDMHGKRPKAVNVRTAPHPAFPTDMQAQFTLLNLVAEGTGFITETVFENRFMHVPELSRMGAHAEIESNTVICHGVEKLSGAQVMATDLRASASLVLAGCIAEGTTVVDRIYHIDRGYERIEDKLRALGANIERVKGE
Sequence of Guanlyate kinase (Q0TBG1 whole entry): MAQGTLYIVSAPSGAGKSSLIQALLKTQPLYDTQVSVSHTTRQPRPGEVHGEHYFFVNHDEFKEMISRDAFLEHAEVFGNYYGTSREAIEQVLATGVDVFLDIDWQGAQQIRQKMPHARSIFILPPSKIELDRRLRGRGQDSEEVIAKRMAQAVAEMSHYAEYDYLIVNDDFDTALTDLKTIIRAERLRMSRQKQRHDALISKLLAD
Sequence of GlmU (A7ZTU1 whole entry, looked up): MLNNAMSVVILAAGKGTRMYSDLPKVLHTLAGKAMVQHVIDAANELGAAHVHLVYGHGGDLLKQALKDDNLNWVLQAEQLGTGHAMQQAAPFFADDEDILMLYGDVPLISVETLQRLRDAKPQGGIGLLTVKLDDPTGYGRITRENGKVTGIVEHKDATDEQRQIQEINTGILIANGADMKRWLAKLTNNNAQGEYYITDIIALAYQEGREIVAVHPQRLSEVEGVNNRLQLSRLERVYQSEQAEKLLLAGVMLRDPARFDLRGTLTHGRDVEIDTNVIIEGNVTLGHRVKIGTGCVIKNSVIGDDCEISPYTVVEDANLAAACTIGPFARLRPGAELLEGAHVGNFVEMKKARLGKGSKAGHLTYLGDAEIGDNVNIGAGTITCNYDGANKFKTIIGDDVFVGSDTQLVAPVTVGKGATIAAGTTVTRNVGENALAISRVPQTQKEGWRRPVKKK
Sequence of DNA polymerase (P10443 whole entry): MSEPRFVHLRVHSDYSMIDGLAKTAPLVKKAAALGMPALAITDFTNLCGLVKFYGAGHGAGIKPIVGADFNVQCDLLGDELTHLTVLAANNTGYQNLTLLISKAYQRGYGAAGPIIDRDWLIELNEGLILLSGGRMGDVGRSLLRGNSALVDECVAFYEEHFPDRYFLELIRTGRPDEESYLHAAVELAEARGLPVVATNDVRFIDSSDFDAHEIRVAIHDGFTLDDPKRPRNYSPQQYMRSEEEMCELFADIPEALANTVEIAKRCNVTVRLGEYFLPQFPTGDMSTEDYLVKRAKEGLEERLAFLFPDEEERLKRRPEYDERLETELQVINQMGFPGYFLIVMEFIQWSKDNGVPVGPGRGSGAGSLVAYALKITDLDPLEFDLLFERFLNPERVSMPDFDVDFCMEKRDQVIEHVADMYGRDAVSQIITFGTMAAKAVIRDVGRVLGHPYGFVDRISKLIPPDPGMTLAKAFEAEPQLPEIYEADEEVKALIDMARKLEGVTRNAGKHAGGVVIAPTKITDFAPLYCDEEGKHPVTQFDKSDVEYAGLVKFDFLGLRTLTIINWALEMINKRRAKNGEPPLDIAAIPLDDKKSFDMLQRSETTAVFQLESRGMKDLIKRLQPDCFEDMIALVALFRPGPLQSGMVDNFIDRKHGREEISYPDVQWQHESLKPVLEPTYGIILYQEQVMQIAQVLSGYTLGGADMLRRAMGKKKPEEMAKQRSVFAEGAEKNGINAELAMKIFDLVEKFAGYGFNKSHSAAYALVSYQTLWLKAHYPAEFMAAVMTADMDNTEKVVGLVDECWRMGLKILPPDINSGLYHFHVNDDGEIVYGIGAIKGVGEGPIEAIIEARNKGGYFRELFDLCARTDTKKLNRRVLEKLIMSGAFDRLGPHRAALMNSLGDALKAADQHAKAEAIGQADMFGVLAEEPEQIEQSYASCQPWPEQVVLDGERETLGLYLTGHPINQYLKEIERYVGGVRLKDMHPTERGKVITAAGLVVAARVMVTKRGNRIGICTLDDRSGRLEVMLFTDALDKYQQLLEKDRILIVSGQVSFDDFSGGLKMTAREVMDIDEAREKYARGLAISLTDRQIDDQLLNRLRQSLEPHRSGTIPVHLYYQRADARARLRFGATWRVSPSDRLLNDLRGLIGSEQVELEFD
Sequence of DNA primase (P0ABS7 whole entry): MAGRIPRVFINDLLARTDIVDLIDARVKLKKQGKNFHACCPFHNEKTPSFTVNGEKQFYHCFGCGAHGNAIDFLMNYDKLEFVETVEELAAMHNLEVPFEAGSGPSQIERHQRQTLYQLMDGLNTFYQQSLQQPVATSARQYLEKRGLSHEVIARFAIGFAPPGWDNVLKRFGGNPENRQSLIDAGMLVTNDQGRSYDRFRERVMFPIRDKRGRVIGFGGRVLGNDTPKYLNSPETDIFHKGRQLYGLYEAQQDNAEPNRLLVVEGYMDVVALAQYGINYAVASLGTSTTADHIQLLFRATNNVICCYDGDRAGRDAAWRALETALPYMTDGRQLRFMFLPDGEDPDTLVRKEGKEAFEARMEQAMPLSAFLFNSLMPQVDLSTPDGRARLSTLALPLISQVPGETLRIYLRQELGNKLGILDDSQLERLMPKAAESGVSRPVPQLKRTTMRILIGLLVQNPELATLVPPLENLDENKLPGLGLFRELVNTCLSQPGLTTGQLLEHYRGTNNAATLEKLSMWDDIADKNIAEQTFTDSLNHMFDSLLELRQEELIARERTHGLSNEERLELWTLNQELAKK
Sequence of DNA helicase (P0ACB1 whole entry): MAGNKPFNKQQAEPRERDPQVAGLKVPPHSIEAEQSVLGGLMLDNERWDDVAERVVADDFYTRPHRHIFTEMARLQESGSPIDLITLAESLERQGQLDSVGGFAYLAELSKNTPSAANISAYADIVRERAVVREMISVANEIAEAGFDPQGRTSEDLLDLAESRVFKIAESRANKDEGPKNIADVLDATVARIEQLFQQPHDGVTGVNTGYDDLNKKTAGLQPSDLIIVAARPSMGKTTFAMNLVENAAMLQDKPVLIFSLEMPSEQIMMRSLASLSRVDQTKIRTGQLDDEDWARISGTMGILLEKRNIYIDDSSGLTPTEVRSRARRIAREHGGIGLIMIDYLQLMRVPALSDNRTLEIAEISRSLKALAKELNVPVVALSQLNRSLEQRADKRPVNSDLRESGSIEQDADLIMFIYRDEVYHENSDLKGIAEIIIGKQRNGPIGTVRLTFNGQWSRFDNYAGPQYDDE

For `CCC(C)C1NC(=O)C(CCNCS(=O)(=O)[O-])NC(=O)C(NC(=O)C(CCNCS(=O)(=O)[O-])NC(=O)C(NC(=O)C(CCNCS(=O)(=O)[O-])NC(=O)CCCCC(C)C)C(C)O)CCNC(=O)C(C(C)O)NC(=O)C(CCNCS(=O)(=O)[O-])NC(=O)C(CCNCS(=O)(=O)[O-])NC(=O)C(C(C)CC)NC1=O.[Na+].[Na+].[Na+].[Na+].[Na+]` (configuration not stated), the relative enzymatic activity in [1] was 1.1 ± 0.088; in [2], 0.615 ± 0.27; in [3], 1.08 ± 0.17; in [4], 1.32 ± 0.34; in assay [5], 0.766 ± 0.23; in [6], 0.983 ± 0.022. The relative enzymatic activity in [7] is 1 ± 0.023; in assay [8], 0.564 ± 0.14; in [9], 0.591 ± 0.39; in assay [10], 1.03 ± 0.3; in assay [11], 0.919 ± 0.029.
With `CCn1nc(C(=O)O)c(=O)c2cc3c(cc21)OCO3`, the relative enzymatic activity in assay [1] was 0.136 ± 0.013; in assay [2], 0.479 ± 0.042; in [3], 1.093 ± 0.01; in [4], 1.29 ± 0.3; in assay [5] it was 0.744 ± 0.21; in [6], 0.99 ± 0.077. The relative enzymatic activity was determined as 1.013 ± 0.0046 in assay [7]; 0.762 ± 0.17 in assay [8]; 0.61 ± 0.41 in [9]; 0.86 ± 0.028 in assay [10]; 0.929 ± 0.051 in assay [11].
Take `CC(O)C1C(=O)N2C(C(=O)O)=C(SC3CNC(C(=O)N(C)C)C3)C(C)C12` (configuration not stated): the relative enzymatic activity in assay [1] stood at 0.734 ± 0.42; in [2], 0.994 ± 0.1; in assay [3] it was 1.45 ± 0.021; in assay [4], 1.26 ± 0.3; in [5], 0.719 ± 0.22; in assay [6] it was 1.04 ± 0.19. Also, the relative enzymatic activity turned out to be 0.973 ± 0.11 in [7]; 0.501 ± 0.29 in assay [8]; 0.487 ± 0.33 in [9]; 0.584 ± 0.82 in [10]; 1.09 ± 0.28 in assay [11].
Regarding `COc1cc2c(cc1OC)C(=O)C(CC1CCN(Cc3ccccc3)CC1)C2.Cl` (configuration not stated), the relative enzymatic activity came out at 0.363 ± 0.072 in [1]; 0.802 ± 0.32 in assay [2]; 1.19 ± 0.057 in assay [3]; 1.18 ± 0.28 in [4]; 0.713 ± 0.2 in [5]; 0.766 ± 0.067 in assay [6]. Besides, the relative enzymatic activity was determined as 0.892 ± 0.1 in [7]; 0.486 ± 0.059 in assay [8]; 0.456 ± 0.32 in assay [9]; 0.934 ± 0.17 in assay [10]; 0.85 ± 0.011 in assay [11].
For the molecule `Nc1nc(/C(=N/O)C(=O)N[C@@H]2C(=O)N3C(C(=O)O)=C(/C=C4\CCN([C@@H]5CCNC5)C4=O)CS[C@H]23)ns1`, the relative enzymatic activity in [1] turned out to be 0.279 ± 0.18; in assay [2], 0.389 ± 0.35; in [3], 0.901 ± 0.11; in [4] it was 1.08 ± 0.3; in assay [5] it was 0.816 ± 0.035; in assay [6], 0.83 ± 0.021. In addition, the relative enzymatic activity in assay [7] was determined as 0.881 ± 0.12; in assay [8], 0.0852 ± 0.03; in assay [9], 0.57 ± 0.38; in [10], 1.1 ± 0.069; in assay [11] it was 0.561 ± 0.045.
In the case of `COC(=O)N/N=C/c1c[n+]([O-])c2ccccc2[n+]1[O-]`, the relative enzymatic activity turned out to be 0.905 ± 0.076 in assay [1]; 0.651 ± 0.26 in assay [2]; 0.933 ± 0.14 in [3]; 1.16 ± 0.23 in assay [4]; 0.803 ± 0.018 in [5]; 1.012 ± 0.0043 in assay [6]. Moreover, the relative enzymatic activity in assay [7] is 0.591 ± 0.026; in [8], 0.719 ± 0.12; in [9] it was 0.604 ± 0.4; in [10], 0.913 ± 0.27; in assay [11], 0.789 ± 0.081.
`Cc1cc(C(C)(C)CC(C)(C)C)ccc1OCCOCC[N+](C)(C)Cc1ccccc1.[Cl-]`: the relative enzymatic activity in [1] came out at 0.0681 ± 0.096; in [2], 0.0148 ± 0.0016; in assay [3] it was 1.09 ± 0.19; in assay [4], 0.247 ± 0.011; in [5] it was 0.55 ± 0.034; in [6], 0.409 ± 0.4. In addition, the relative enzymatic activity came to 0.428 ± 0.034 in [7]; 0.0365 ± 0.0028 in assay [8]; 0.0983 ± 0.021 in assay [9]; 0.477 ± 0.33 in [10]; 0.664 ± 0.036 in [11].
Regarding `CC1c2cccc(O)c2C(=O)C2=C(O)C3(O)C(=O)C(C(N)=O)=C(O)C(N(C)C)C3C(O)C21.Cl` (configuration not stated), the relative enzymatic activity in assay [1] was found to be 0.996 ± 0.098; in [2], 0.728 ± 0.41; in assay [3], 1.05 ± 0.12; in [4] it was 1.34 ± 0.32; in assay [5], 0.734 ± 0.2; in assay [6], 0.971 ± 0.048. Also, the relative enzymatic activity was 1.12 ± 0.046 in assay [7]; 0.431 ± 0.093 in [8]; 0.572 ± 0.37 in [9]; 0.943 ± 0.17 in assay [10]; 0.9639 ± 0.0043 in assay [11].
For `NCC[C@H](O)C(=O)N[C@@H]1C[C@H](N)[C@@H](O[C@H]2O[C@H](CN)[C@@H](O)[C@H](O)[C@H]2O)[C@H](O)[C@H]1O[C@H]1O[C@H](CO)[C@@H](O)[C@H](N)[C@H]1O`, the relative enzymatic activity in assay [1] stood at 0.228 ± 0.0032; in assay [2] it was 0.0994 ± 0.0019; in [3], 0.871 ± 0.16; in [4], 0.863 ± 0.26; in assay [5] it was 0.508 ± 0.14; in [6], 0.9473 ± 0.0079. For the same molecule, the relative enzymatic activity was found to be 0.438 ± 0.056 in assay [7]; 0.326 ± 0.1 in [8]; 0.608 ± 0.42 in assay [9]; 0.979 ± 0.24 in assay [10]; 0.699 ± 0.083 in assay [11].
On to `CC1C(NC(=O)C(=NOC(C)(C)C(=O)O)c2csc(N)n2)C(=O)N1S(=O)(=O)O` (configuration not stated), for which the relative enzymatic activity in assay [1] came to 0.879 ± 0.42; in [2], 0.582 ± 0.14; in assay [3] it was 1.36 ± 0.2; in assay [4], 0.711 ± 0.38; in assay [5], 0.832 ± 0.01; in assay [6], 0.903 ± 0.016. Also, the relative enzymatic activity in assay [7] is 0.908 ± 0.068; in assay [8], 0.798 ± 0.071; in [9], 0.589 ± 0.39; in assay [10] it was 0.948 ± 0.24; in [11] it was 0.844 ± 0.071.
For the molecule `N[C@@H]1CN(c2c(F)cc3c(=O)c(C(=O)O)cn([C@@H]4C[C@@H]4F)c3c2Cl)CC12CC2`, the relative enzymatic activity came to 0.186 ± 0.26 in [1]; 0.435 ± 0.025 in assay [2]; 0.852 ± 0.06 in assay [3]; 1.1 ± 0.085 in assay [4]; 0.84 ± 0.012 in [5]; 0.987 ± 0.012 in [6]. Moreover, the relative enzymatic activity in [7] is 1 ± 0.11; in assay [8], 0.524 ± 0.094; in [9], 0.591 ± 0.41; in assay [10], 1.31 ± 0.28; in assay [11], 0.979 ± 0.15.
Regarding `CO[C@@H]1[C@@H](OC(=O)c2ccc(C)[nH]2)[C@@H](O)[C@@H](Oc2ccc3c(c2C)OC(=O)[C@H](NC(=O)c2[nH]cc(CC(=O)Nc4cc5ccc(O[C@@H]6OC(C)(C)[C@H](OC)[C@@H](OC(=O)c7ccc(C)[nH]7)[C@H]6O)c(C)c5oc4=O)c2C)C3)CC1(C)C`, the relative enzymatic activity in assay [1] was 0.165 ± 0.23; in [2], 0.0977 ± 0.012; in assay [3], 0.835 ± 0.013; in assay [4], 0.759 ± 0.06; in [5], 0.876 ± 0.11; in [6], 0.892 ± 0.021. Further, the relative enzymatic activity stood at 0.72 ± 0.087 in [7]; 1.09 ± 0.059 in assay [8]; 0.869 ± 0.57 in assay [9]; 1.26 ± 0.26 in assay [10]; 0.715 ± 0.093 in assay [11].

The record behind these values is the supplement of paper PMC9446081.
